An excerpt weighted towards active compounds, which were near 0.54% of everything screened.
CXXC DNA block – blocks binding of human MLL CXXC domain to DNA; Q03164; MLL-CXXC / FITC-HOXA9 DNA fluorescence polarization; Potency, µM (series often up to 115 µM), for inactives: at the highest dose activity change, negative = inhibition, hits mostly inhibitors; 290,000 compounds, 0.037% hits; AID 2662; active means well fitted inhibition curve with a large enough effect in the polarisation, with a control signal flat, not every such curve was filed as active; inconclusive means small, poorly fitted or top-dose-only effect, or effect the other way, or a change in a side signal; inactive means no such curve, though single readings can be large or run the other way; the % refers to the polarisation; further: potency means the concentration at half of the fitted maximal effect
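Purified MLL-CXXC (added from a 7 uM solution) was preincubated 5 min at ambient with pinned compounds in 50 mM Tris-HCl pH 7.5, 50 mM NaCl, 1 mM DTT, 0.05% BSA. Fluorescein-labeled HOX-A9 DNA (50 nM solution) followed, 30 min, then polarization read.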
Menin-MLL FL inh – inhibitors of human menin-MLL interaction, wild-type MLL peptide; Fluorescence polarization, fluorescein-MLL peptide displacement from menin; FP activity change, % at 61.4 µM; 290,000 tested, under 10 active; active means well fitted curve in the direction sought with a large enough effect in the polarisation, not every such curve was filed as active; inconclusive means small, poorly fitted or top-dose-only effect, or effect the other way, or a change in a side signal; inactive means no such curve, though single readings can be large or run the other way; the % refers to the polarisation; further: % of control where 0% means no effect
IDH1 R132H inh – inhibitors of human mutant IDH1 R132H; O75874; IDH1-R132H enzyme, NADPH consumption, diaphorase/resazurin fluorescence; Potency, µM (series often up to 76.6 µM), for inactives: at the top dose activity change, negative = inhibition, most hits filed as inhibitors; 390,000 compounds, 0.093% hits; AID 602179; active means well fitted inhibition curve with a large enough effect; inconclusive means small, poorly fitted or top-dose-only effect; inactive means no such curve, though single readings can be large or run the other way; further: potency means the concentration at half of the fitted maximal effect; on the % scale 0 is the no-effect control and ±100 the full control effect; nearly all actives have a fitted effect of over 65% in size
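IDH1-R132H (0.5 ug/mL dispensed) in pH 7.5 Tris buffer was preincubated 30 min with compound, then given a substrate mix of 0.016 mM NADPH and 2 mM alpha-KG for 80 min at room temperature; remaining NADPH was read by diaphorase/resazurin fluorescence.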
Menin-MLL TR inh – inhibitors of human menin-MLL interaction, mutant MLL peptide; O00255; 270,000 compounds, 0.23% hits; Potency, µM (doses to about 61.6 µM), for the others: at the highest dose FP activity change, negative = inhibition, actives largely listed as inhibitors; Menin + Texas Red MLL mutant peptide, fluorescence polarization; active means well fitted inhibition curve with a large enough effect in the polarisation, with a control signal flat, not every such curve was filed as active; inconclusive means small, poorly fitted or top-dose-only effect, or effect the other way, or a change in a side signal; inactive means no such curve, though single readings can be large or run the other way; the % refers to the polarisation; further: potency means the concentration at half of the fitted maximal effect; % of control where 0% means no effect
Target sequence (O00255 whole entry, looked up): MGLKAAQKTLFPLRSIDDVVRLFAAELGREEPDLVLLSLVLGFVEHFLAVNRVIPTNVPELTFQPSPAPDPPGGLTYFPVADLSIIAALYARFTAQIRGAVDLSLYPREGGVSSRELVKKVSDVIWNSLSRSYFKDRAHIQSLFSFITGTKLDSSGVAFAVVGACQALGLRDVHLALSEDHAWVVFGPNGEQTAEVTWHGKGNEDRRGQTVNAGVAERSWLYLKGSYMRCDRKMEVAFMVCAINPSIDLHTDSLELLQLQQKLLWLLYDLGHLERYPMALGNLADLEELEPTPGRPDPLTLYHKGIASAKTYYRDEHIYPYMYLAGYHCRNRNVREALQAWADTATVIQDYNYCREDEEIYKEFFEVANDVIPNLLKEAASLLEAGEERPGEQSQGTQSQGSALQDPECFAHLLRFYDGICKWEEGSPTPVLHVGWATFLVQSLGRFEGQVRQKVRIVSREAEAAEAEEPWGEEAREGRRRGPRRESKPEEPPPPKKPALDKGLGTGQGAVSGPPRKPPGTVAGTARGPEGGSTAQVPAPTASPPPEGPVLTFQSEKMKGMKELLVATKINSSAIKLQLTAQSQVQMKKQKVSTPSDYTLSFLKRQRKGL
LDHA block – blocks human lactate dehydrogenase A; P00338; purified LDHA, NADH/diaphorase-resazurin fluorescence; stronger effect = lower value; activity change, % (values are at about 110 or 230 µM); 480,000 compounds, 0.15% hits; in the data active means activity change below about -30%; inconclusive means mostly about -25% to -30%;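 further: plate controls were DMSO wells for no effect and wells without enzyme for full effect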
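Human LDH5 (2 nM) was incubated with 0.06 mM NADH and 0.2 mM pyruvate for 5 min at room temperature in Tris pH 7.4. Remaining NADH was coupled through diaphorase/resazurin, and resorufin fluorescence was read at 0 and 20 min.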
pAkt inh – Akt phosphorylation inhibition; AID 651550; activity change, % for hits at 50 µM; 360,000 compounds, 0.32% hits; Neuro2A IGF-stimulated pAkt S473 HTRF, 20 min; stronger effect = lower value; in the data active means activity change below about -80%; inconclusive means mostly about -51% to -80%; further: on the % scale 0 is the no-effect control and ±100 the full control effect
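Neuro2A cells (4,500/well, DMEM with 0.5% FBS) were treated with compound at a single 50 µM final concentration, stimulated with 6 nM IGF for 20 min at 37 °C, and lysed. Phospho-Akt Ser473 was read by HTRF as 665/615 ratio ×10^4.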
* = called active by the depositor.

Screening CCC[C@H](CN[C@@H](CNC)[C@H](C)CC)NCCc1cc(C(F)(F)F)cc(C(F)(F)F)c1 returned CXXC DNA block 57%, Menin-MLL FL inh 2, IDH1 R132H inh -9%, Menin-MLL TR inh -4%, LDHA block 2 and pAkt inh inactive.
Screening Cc1cccc(NC(=O)c2oc3ccccc3c2NC(=O)c2cc(=O)c3cc(C)ccc3o2)c1 returned LDHA block -3.
For COc1ccccc1NC(C)=O the results were CXXC DNA block -1%, Menin-MLL FL inh -3, IDH1 R132H inh 6%, Menin-MLL TR inh 6%, LDHA block -1 and pAkt inh inactive.
For O/N=C1\CCc2cc(Cl)ccc21 the results were CXXC DNA block 2%, Menin-MLL FL inh 2, IDH1 R132H inh 8%, Menin-MLL TR inh 0%, LDHA block 0 and pAkt inh -102%*.
`CC(=O)c1c(O)cc(O)c(C(C)=O)c1O` gave CXXC DNA block -1%, Menin-MLL FL inh 4, IDH1 R132H inh -2%, LDHA block 0 and pAkt inh inactive.
COc1nc(-c2ccc(C)cc2)ccc1-c1noc(-c2cccnc2)n1 was read as CXXC DNA block -2%, Menin-MLL FL inh 6, IDH1 R132H inh 9%, Menin-MLL TR inh 1%, LDHA block 0 and pAkt inh -105%*.
CCOC(=O)c1c(C)nc2sc3c(c2c1-c1ccc(OC)cc1)NC(c1ccccc1)NC3=O (configuration not stated) was read as CXXC DNA block -8%, Menin-MLL FL inh inconclusive, IDH1 R132H inh -13%, LDHA block -4 and pAkt inh inactive.
`CC1(C)CC(=O)C(Sc2ccccc2[N+](=O)[O-])=C(O)C1` gave CXXC DNA block -6%, Menin-MLL FL inh 1, IDH1 R132H inh 5%, Menin-MLL TR inh 4%, LDHA block -78* and pAkt inh inactive.
COC(=O)c1c(COc2cccnc2[N+](=O)[O-])nc2ccccc2c1C was read as LDHA block -7.
`CC1(C)C2CCC(C2)C1(C)NC(=O)CN1CCN(Cc2ccccc2)CC1` (configuration not stated) gave CXXC DNA block 0%, Menin-MLL FL inh -5, IDH1 R132H inh 18%, Menin-MLL TR inh inconclusive, LDHA block -40* and pAkt inh inactive.
O=S(=O)(c1cccs1)N1CCN(C/C=C/c2ccccc2)CC1 was read as CXXC DNA block 21%, Menin-MLL FL inh -2, IDH1 R132H inh 13%, Menin-MLL TR inh 0%, LDHA block -4 and pAkt inh -118%*.
Cc1cccc2cc(CN(Cc3nnnn3C3CCCCC3)C3CCCC3)c3nnnn3c12 was read as CXXC DNA block 4%, Menin-MLL FL inh -2, IDH1 R132H inh -2%, Menin-MLL TR inh -3%, LDHA block -2 and pAkt inh -116%*.
`Cc1cc(C)cc(-n2nnnc2SCC(=O)Nc2nc(-c3ccc(Cl)cc3)cs2)c1` gave CXXC DNA block -4%, Menin-MLL FL inh 6, IDH1 R132H inh 6%, Menin-MLL TR inh 28µM*, LDHA block -15 and pAkt inh inactive.
CCOC(=O)C1=CN(Cc2ccc(Cl)cc2)C=C(C(=O)OCC)C1c1cccc(O)c1 was read as LDHA block 4.
Cc1ccc(OCCOCCN2CCN(C)CC2)c(C(C)(C)C)c1 was read as CXXC DNA block -8%, Menin-MLL FL inh -1, IDH1 R132H inh -12%, Menin-MLL TR inh inconclusive, LDHA block -32* and pAkt inh inactive.
Screening O=C(CCn1cnc2sc3c(c2c1=O)CCCC3)NC1CC1 returned LDHA block 0.
Cc1cc(C)c(S(=O)(=O)c2ccccc2)c(OC(=O)c2c(Cl)cc(Cl)cc2Cl)n1 was read as CXXC DNA block 8%, Menin-MLL FL inh 0, IDH1 R132H inh 7%, Menin-MLL TR inh 5%, LDHA block -3 and pAkt inh inactive.
N#CC1(C#N)C(c2ccccc2)OC23CCCCC2C1(C#N)C(=N)O3 (configuration not stated) was read as CXXC DNA block inconclusive, Menin-MLL FL inh inconclusive, IDH1 R132H inh 1%, Menin-MLL TR inh -10%, LDHA block 11 and pAkt inh inactive.

Assay outcomes as filed in PubChem BioAssay.
